Experimental findings from PubChem BioAssay (Tox21) are described below.

“And” between values parts separate entries of the source, which are not always exact repeats. Equal entries are not always repeated. Records with an inconclusive call do not appear. Some structures have more than one record in an assay (separate samples or runs), and their calls can disagree. The source made the active and inactive calls. Unless noted, calls follow the shape of the dose curve; as a rule, active = well fitted curve in the direction sought with a large enough effect in the repeat runs; inconclusive = weak or mixed curves; inactive = no such curve, though single readings can be large; an effect the other way counts as inactive or inconclusive.

Assay [1] in a line: qHTS assay to identify small molecule antagonists of the vitamin D receptor (VDR) signaling pathway - cell viability counter screen (AID 743225). Also: nearly all actives have a fitted effect of over 50% in size. Also: potency is read from the fitted curve at half-maximal effect. Put shortly:
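Parallel cytotoxicity test: VDR-UAS-bla HEK 293T, 3 nM (final) 1-alpha,25-dihydroxyvitamin D3 with test compound, 16 h, 37C. Endpoint is CellTiter-Glo luminescence in the same wells.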
A general note: In qHTS, concentration-response curves come from the screen itself.

Assay [2] in a line: qHTS assay to identify small molecule agonists of the NFkB signaling pathway - cell viability counter screen (AID 1159515; calls by dose curve; also: % is scaled to controls: 0 for no effect and ±100 for the full control effect; nearly all actives have a fitted effect of over 55% in size). The procedure, abridged:
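Counter screen run alongside the NFkB-bla agonist assay: ME-180 reporter cells exposed to compounds for 5 hr, then lysed with CellTiter-Glo in the same wells. Luminescence, read after 30 min, reflects viable cells.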

Assay [3] is described as follows: qHTS assay to identify small molecule agonists of the endoplasmic reticulum stress response signaling pathway (AID 1159516; active = well fitted activation curve with a large enough effect in the signal ratio in the repeat runs, not every such curve was filed as active; the % refers to the signal ratio; also: % is scaled to controls: 0 for no effect and ±100 for the full control effect). The procedure, abridged: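 For this screen, HeLa cells stably carrying beta-lactamase under the ER stress response element received test compounds, positive controls or DMSO for 5 hr at 37 C; B/G FRET substrate was then added and dual-wavelength emission recorded.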

Assay [4] is described as follows: qHTS assay to identify small molecule agonists of the endoplasmic reticulum stress response signaling pathway - cell viability counter screen (AID 1159517; calls by dose curve; also: % is scaled to controls: 0 for no effect and ±100 for the full control effect; nearly all actives have a fitted effect of over 50% in size). The procedure, abridged: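 ESRE-bla HeLa cells (1,500/well) were plated overnight at 37 C and exposed to compounds for 5 hr. After the 2 hr beta-lactamase substrate read, CellTiter-Glo went into the same wells, and luminescence was read after 30 min at room temperature.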

A short description of assay [5]: qHTS assay to identify small molecule antagonists of the retinoid-related orphan receptor gamma (ROR-gamma) signaling pathway - cell viability counter screen (AID 1159520). Also: % is scaled to controls: 0 for no effect and ±100 for the full control effect; nearly all actives have a fitted effect of over 50% in size. Put shortly:
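Cytotoxicity was read from cellular ATP (CellTiter-Glo luminescence) after 16 hr at 37 C with 1 uM doxycycline induction. The inducer was added 2 hr after compound transfer to Tet-on ROR gamma CHO cells.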

Assay [6] can be described thus: qHTS assay to identify small molecule agonists of the AP-1 signaling pathway - cell viability counter screen (AID 1159525; calls by dose curve; also: nearly all actives have a fitted effect of over 55% in size). Put shortly:
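Intracellular ATP by Cell Titer Glo luminescence (30 min, RT) in the same ME-180 AP-1-bla wells after the 5 h compound exposure at 37 °C. Normalised to tetra n-octyl ammonium bromide and DMSO controls.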

A short description of assay [7]: qHTS assay to identify small molecule agonists of the AP-1 signaling pathway (AID 1159526; calls by dose curve; also: potency is read from the fitted curve at half-maximal effect; as to activation: % is scaled to controls: 0 for no effect and ±100 for the full control effect).
The nature of assay [8]: qHTS assay to identify small molecule antagonists of the retinoid acid receptor (RAR) signaling pathway - cell viability counter screen (AID 1159551). Also: nearly all actives have a fitted effect of over 35% in size. Also: potency is read from the fitted curve at half-maximal effect. Put shortly: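 Measured by luminescent ATP detection, viability reflects C3RL4 cells treated 6 h at 37 C with test chemicals in the presence of 1 uM (final) retinol.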
Assay [9] can be described thus: qHTS assay to identify small molecule antagonists of the retinoic acid receptor (RAR) signaling pathway (AID 1159552; also: nearly all actives have a fitted effect of over 50% in size; also: potency is read from the fitted curve at half-maximal effect). Put shortly:
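C3RL4 RARE-luc cells, overnight plating; retinol 1 uM final added right after compound; 6 hr 37 C; luciferase read at 30 min RT.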

A short description of assay [10]: qHTS assay to identify small molecule agonists of the retinoic acid receptor (RAR) signaling pathway (AID 1159553). Also: potency is read from the fitted curve at half-maximal effect. As to conditions: C3RL4 RARE luciferase reporter, agonist, 6 h; activation: at 73.3 µM (top of the series) unless noted. Put shortly:
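6 hr compound exposure (DMSO vehicle) of overnight-plated C3RL4 RARE-luc cells at 37 C; luminescence quantified after 30 min RT with luciferase reagent.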

Assay [11] can be described thus: qHTS assay to identify small molecule antagonists of the estrogen related receptor (ERR) signaling pathway - cell viability counter screen (AID 1224818). Also: % is scaled to controls: 0 for no effect and ±100 for the full control effect. The procedure, abridged:
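Compounds dissolved in DMSO were applied to ERR cells seeded at 2,000 per well 6 h earlier. Cell viability followed 17.5 h later via 30-min CellTiter-Fluor fluorescence.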

Assay [12] can be described thus: qHTS assay to identify small molecule antagonists of the estrogen related receptor signaling pathway with the pleiotropic PPARgamma coactivator (PGC) cell viability counter screen (AID 1224822; also: % is scaled to controls: 0 for no effect and ±100 for the full control effect). Put shortly: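 Counter screen for cell viability: PGC/ERR cells, 6 h pre-incubation after plating, 17.5 h compound exposure at 37 C, fluorescence from CellTiter-Fluor after 30 min.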

Assay [13] can be described thus: qHTS assay to identify small molecule agonists of the RXR signaling pathway - cell viability counter screen (AID 1159529). The procedure, abridged:
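In this parallel viability measure, GeneBLAzer RXR-alpha HEK 293T cells (2% charcoal-stripped FBS) were given a 5 hr preincubation, treated with compounds 16 hr at 37 C, and read by CellTiter-Glo luminescence.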

Assay [14] is described as follows: qHTS assay to identify small molecule antagonists of the estrogen related receptor (ERR) signaling pathway from Tox21 library - cell viability counter screen (AID 1224834). Also: nearly all actives have a fitted effect of over 30% in size. Also: potency is read from the fitted curve at half-maximal effect. Put shortly:
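Seeded ERR cells were rested 6 h at 37 C/5% CO2 before compounds, positive and negative controls or DMSO were added. Incubation continued for 17.5 h, and viability was then quantified by CellTiter-Fluor fluorescence.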

The target in assay [15] is Retinoic acid receptor RXR-alpha (Homo sapiens) (UniProt P19793). The experiment in a line: qHTS assay to identify small molecule agonists of the RXR signaling pathway (AID 1159527; calls by dose curve; also: % is scaled to controls: 0 for no effect and ±100 for the full control effect; nearly all actives have a fitted effect of over 35% in size). The procedure, abridged: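 16 hr incubation of compound-treated RXR-alpha-UAS-bla HEK 293T cells (2% charcoal-stripped FBS, 37 C) preceded a 2 hr room-temperature LiveBLAzer FRET substrate step and blue/green fluorescence measurement.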

In assay [16] the target is Nuclear receptor ROR-gamma (Homo sapiens) (UniProt P51449). Briefly: qHTS assay to identify small molecule antagonists of the retinoid-related orphan receptor gamma (ROR-gamma) signaling pathway (AID 1159521). The procedure, abridged: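 Decreased RORE-driven luciferase luminescence indicates antagonism. Tet-on RORγ CHO cells received compound, then 1 uM final doxycycline 2 h later; signal read after 16 h incubation.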

Chain of Retinoic acid receptor RXR-alpha (Homo sapiens) (P19793 whole entry, looked up): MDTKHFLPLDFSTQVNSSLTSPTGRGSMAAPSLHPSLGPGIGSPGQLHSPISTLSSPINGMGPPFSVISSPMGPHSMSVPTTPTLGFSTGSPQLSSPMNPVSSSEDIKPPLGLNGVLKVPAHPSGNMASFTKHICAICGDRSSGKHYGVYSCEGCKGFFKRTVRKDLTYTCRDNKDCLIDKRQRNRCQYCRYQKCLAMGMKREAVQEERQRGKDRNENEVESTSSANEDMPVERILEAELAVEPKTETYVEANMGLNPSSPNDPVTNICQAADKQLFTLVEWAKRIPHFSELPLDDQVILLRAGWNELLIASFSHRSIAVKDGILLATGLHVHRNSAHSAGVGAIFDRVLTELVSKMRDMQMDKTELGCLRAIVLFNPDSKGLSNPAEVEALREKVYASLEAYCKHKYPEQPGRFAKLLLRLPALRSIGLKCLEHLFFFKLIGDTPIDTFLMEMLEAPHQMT

Regarding `CN(Cc1cnc2nc(N)nc(N)c2n1)c1ccc(C(=O)N[C@@H](CCC(=O)O)C(=O)O)cc1`, in assay [1], the Potency is 0.213 µM (active). In addition, the Potency entry in assay [2], in assay [3], in assay [4], in assay [5], in assay [6] and in assay [7] was “inactive” in each case. The Potency entry in assay [8], in assay [9] and in [10] was “inactive” each time. Also, the call in assay [11] and in [12] was inactive.

Turning to `OCCNCCO`, the Potency entry in assay [1], in assay [2], in [3], in assay [4], in assay [5] and in assay [6] was “inactive” in each case. Also, the Potency result in assay [7], in assay [13], in assay [9], in assay [10] and in assay [14] was “inactive” throughout.

`NCCS(=O)(=O)O`: the Potency result in assay [1], in assay [2], in [4], in [5], in [6] and in [7] was “inactive” each time. For the same compound, the Potency result in [15], in assay [13], in assay [8], in [9] and in assay [14] was “inactive” throughout. Also, the Potency in assay [10] is 28.4 µM (active) and inactive. The result in [11] and in assay [12] was inactive.

`Nc1ccc2c(c1)C(=O)c1ccccc1C2=O`: the Potency entry in assay [1], in assay [2], in [3], in assay [4], in assay [16] and in [6] was “inactive” throughout. Moreover, the Potency entry in assay [7], in [15], in assay [13], in assay [8] and in [9] was “inactive” each time. Further, the Potency in assay [10] was 338 nM (active) and 273 nM (active).

With `CC1=CC(C)(C)Nc2ccccc21`, the Potency entry in [2], in assay [4], in assay [5], in assay [6], in assay [7] and in assay [15] was “inactive” each time. The Potency result in assay [13], in assay [9], in assay [10] and in assay [14] was “inactive” each time.

For `O=C1OC2(c3ccccc31)c1cc(I)c(O)c(I)c1Oc1c2cc(I)c(O)c1I`, the Potency entry in assay [1], in assay [2], in assay [4], in assay [5], in [6] and in assay [15] was “inactive” in each case. Moreover, the Potency result in [13] and in assay [10] was “inactive” throughout. Also, the Potency result in assay [7] is “inactive and 29.8 µM (active)”; in [8], 27.4 µM (active); in [9], 34.8 µM (active) and inactive; in [14], 15.5 µM (active) [middle of 4 runs].

For `Nc1cc([N+](=O)[O-])ccc1C(=O)O`, the Potency entry in assay [1], in assay [4], in assay [5], in [16], in assay [6] and in [7] was “inactive” each time. Further, the Potency entry in assay [15], in assay [13], in [9], in assay [10] and in [14] was “inactive” each time.

In the case of `CC(=O)[C@@]1(O)CC[C@H]2[C@@H]3C[C@H](C)C4=CC(=O)C=C[C@]4(C)[C@@]3(F)[C@@H](O)C[C@@]21C`, the Potency entry in [3], in assay [4], in assay [5], in assay [6], in [7] and in assay [15] was “inactive” each time. For the same compound, the Potency result in assay [13], in assay [9], in assay [10] and in assay [14] was “inactive” each time.

Regarding `C1CN(SSN2CCOCC2)CCO1`, the Potency entry in [1], in [3], in assay [4], in assay [6], in assay [8] and in assay [10] was “inactive” throughout. Also, the Potency in [9] was 53.9 µM (active).

On to `O=C(O)c1ccc(O)cc1`, for which the Potency entry in assay [1], in [4], in assay [5], in assay [16], in assay [6] and in assay [7] was “inactive” throughout. In addition, the Potency entry in assay [15], in assay [13], in assay [8], in assay [9], in assay [10] and in [14] was “inactive” throughout.

Consider `CC[C@]12CCCN3CCc4c(n(c5ccccc45)[C@@](O)(C(=O)OC)C1)[C@@H]32`, for which the Potency entry in [3], in [4], in assay [5], in assay [6], in assay [15] and in [13] was “inactive” each time. Besides, the Potency entry in assay [8], in assay [9], in assay [10] and in assay [14] was “inactive” throughout.
